Consider one sequence from PMC7862700, “An all-to-all approach to the identification of sequence-specific readers for epigenetic DNA modifications on cytosine”.

Test in all cases: DAPPL (digital affinity profiling via proximity ligation, sequencing); 10 mM Tris-HCl pH 7.5, 50 mM NaCl, 1 mM DTT, 4% glycerol, room temperature, 30 min; GST-TFs on glutathione beads, 16-mer random dsDNA library, 0.1% formaldehyde crosslink after washing; high values mean tight binding
Common to all, as to conditions: protein: recombinant; tags: N-terminal GST; dsDNA, one strand shown

The target of assay [1] is T1, ELK1 (Homo sapiens, UniProt P19419 1-428).
T1 sequence: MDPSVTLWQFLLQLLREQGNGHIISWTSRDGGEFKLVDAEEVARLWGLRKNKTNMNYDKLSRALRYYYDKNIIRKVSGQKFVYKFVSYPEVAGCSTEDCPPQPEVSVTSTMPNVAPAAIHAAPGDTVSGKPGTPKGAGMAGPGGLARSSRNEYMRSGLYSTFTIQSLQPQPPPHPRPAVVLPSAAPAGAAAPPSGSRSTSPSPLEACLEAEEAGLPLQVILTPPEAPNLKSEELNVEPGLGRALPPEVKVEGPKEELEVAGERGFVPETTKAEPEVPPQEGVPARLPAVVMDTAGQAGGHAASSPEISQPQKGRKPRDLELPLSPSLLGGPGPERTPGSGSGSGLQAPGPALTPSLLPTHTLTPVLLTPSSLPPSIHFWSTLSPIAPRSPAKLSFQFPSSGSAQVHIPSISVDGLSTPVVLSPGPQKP
In short, it runs like this: (§1)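 Pools were built from human transcription factors expressed in yeast as GST fusions, captured on glutathione beads and DNA-barcoded, along with a tag-only sample. Incubation with 200 nmole of a 16-mer random double-stranded DNA library lasted 30 min at room temperature in Tris/NaCl/DTT/glycerol buffer, and was followed by washing, 0.1% formaldehyde crosslinking, proximity ligation, PCR amplification and Illumina NextSeq500 sequencing. Binding signal is the quotient of each hexamer's read frequency for a factor and its frequency for the tag-only sample.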

Assay [2] concerns the target T2, GABPA (Homo sapiens, UniProt Q06546 1-454).
T2 sequence: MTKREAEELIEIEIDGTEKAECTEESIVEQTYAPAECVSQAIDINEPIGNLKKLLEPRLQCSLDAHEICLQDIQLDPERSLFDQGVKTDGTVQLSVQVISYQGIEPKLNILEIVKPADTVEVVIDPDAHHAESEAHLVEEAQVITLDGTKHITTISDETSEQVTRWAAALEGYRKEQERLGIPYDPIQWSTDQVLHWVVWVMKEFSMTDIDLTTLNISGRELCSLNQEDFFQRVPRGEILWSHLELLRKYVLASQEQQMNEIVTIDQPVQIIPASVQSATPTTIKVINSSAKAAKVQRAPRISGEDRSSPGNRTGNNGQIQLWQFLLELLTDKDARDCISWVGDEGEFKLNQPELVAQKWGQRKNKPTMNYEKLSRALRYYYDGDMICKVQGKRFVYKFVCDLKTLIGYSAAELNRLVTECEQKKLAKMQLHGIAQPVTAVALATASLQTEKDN
The essentials:
as §1

The target in assay [3] is T3, ERG (Homo sapiens, UniProt P11308 1-479).
T3 sequence: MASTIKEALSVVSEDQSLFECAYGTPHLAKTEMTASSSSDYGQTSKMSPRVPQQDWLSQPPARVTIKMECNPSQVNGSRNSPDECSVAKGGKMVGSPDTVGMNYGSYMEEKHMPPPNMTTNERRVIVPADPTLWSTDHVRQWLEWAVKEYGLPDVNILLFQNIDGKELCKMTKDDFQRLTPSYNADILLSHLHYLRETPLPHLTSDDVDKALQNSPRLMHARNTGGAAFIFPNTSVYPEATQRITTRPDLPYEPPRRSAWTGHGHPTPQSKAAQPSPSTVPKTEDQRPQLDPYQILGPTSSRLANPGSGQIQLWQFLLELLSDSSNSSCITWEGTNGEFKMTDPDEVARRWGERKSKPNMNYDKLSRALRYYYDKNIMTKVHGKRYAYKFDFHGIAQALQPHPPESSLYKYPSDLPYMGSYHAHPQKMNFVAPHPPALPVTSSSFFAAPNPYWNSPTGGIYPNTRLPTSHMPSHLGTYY
The essentials:
as §1

The target in assay [4] is ELF1 (Homo sapiens, UniProt P32519 1-619). The essentials:
as §1

For assay [5], the target named is T4, EHF (Homo sapiens, UniProt Q9NZC4 1-300).
T4 sequence: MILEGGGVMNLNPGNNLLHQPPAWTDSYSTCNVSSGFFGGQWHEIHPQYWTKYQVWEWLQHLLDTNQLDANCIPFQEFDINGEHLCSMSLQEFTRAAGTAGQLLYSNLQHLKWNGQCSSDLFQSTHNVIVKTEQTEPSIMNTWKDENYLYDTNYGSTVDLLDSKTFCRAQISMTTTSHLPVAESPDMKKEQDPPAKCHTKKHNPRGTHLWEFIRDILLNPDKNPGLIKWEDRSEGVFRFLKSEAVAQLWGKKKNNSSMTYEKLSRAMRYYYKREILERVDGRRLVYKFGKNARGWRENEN
The essentials:
as §1

Assay [6] concerns the target SPI1 (Homo sapiens, UniProt P17947 1-270). In short, it runs like this:
as §1

The target of assay [7] is SPIB (Homo sapiens, UniProt Q01892 1-262). In short, it runs like this: as §1
Assay [8] addresses T5, FEV (Homo sapiens, UniProt Q99581 1-238).
T5 sequence: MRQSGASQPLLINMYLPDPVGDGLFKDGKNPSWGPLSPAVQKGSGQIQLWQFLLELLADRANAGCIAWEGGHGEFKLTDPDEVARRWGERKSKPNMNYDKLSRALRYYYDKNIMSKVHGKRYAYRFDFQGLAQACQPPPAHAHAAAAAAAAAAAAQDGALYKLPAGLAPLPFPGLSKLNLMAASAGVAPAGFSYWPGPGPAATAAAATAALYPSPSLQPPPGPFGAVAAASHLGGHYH
In short, it runs like this:
as §1

Assay [9] deals with ETV5 (Homo sapiens, UniProt P41161 1-510). In short, it runs like this:
as §1

Assay [10] has as its target ELF4 (Homo sapiens, UniProt Q99607 1-663). The essentials:
as §1

Assay [11] has as its target T6, ELK4 (Homo sapiens, UniProt P28324-2 1-405).
T6 sequence: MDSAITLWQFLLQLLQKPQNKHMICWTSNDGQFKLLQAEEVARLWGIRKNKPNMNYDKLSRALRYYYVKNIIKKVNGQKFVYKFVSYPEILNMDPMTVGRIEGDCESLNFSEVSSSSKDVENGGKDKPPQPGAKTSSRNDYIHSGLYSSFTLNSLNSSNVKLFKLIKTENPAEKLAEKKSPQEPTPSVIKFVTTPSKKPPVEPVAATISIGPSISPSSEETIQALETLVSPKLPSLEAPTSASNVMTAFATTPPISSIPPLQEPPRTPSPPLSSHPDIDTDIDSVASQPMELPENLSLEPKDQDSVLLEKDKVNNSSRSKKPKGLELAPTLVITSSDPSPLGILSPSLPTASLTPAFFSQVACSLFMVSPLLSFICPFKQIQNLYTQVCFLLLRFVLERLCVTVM
In short, it runs like this:
as §1

The target in assay [12] is T7, ETV2 (Homo sapiens, UniProt O00321 1-342).
T7 sequence: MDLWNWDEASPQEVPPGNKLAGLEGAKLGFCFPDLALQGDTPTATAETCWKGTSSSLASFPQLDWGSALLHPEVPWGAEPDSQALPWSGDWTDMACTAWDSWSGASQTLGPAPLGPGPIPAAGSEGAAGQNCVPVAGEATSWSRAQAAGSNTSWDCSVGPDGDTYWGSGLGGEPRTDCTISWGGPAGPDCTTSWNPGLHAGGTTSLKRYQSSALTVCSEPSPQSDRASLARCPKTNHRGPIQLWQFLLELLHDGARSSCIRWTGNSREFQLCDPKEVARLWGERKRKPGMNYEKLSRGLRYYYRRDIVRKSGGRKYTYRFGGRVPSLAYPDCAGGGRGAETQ
The essentials: as §1

Assay [13] has as its target ETV1 (Homo sapiens, UniProt P50549 1-477). The essentials:
as §1

For assay [14], the target named is T8, ERF (Homo sapiens, UniProt P50548 1-548).
T8 sequence: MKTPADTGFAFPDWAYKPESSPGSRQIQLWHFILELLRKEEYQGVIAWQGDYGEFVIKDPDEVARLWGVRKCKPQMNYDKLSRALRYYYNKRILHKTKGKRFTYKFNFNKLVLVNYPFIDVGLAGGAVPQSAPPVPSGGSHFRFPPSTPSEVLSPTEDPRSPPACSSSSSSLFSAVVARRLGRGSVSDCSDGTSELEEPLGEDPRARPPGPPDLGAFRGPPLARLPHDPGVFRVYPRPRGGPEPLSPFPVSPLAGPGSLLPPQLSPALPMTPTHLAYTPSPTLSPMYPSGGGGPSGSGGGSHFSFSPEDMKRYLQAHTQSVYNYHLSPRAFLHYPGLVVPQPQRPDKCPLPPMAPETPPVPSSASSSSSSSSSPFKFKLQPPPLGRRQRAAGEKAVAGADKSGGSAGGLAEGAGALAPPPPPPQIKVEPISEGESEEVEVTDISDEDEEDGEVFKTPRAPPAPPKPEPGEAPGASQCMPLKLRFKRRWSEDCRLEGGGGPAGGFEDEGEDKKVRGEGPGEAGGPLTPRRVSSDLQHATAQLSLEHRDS
In short, it runs like this: as §1

Assay [15] addresses T9, ETV3L (Homo sapiens, UniProt Q6ZN32 1-361).
T9 sequence: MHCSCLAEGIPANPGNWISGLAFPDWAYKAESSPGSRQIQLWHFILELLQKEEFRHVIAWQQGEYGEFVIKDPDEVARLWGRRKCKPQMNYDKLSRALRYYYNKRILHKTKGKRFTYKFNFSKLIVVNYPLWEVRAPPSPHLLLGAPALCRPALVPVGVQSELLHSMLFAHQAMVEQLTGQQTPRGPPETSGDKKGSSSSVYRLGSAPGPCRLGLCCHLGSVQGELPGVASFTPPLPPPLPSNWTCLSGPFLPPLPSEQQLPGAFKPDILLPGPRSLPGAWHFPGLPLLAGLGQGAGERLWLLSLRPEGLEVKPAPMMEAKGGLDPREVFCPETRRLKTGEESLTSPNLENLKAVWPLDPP
In short, it runs like this: as §1

Assay [16] deals with T10, ETS2 (Homo sapiens, UniProt P15036 1-469).
T10 sequence: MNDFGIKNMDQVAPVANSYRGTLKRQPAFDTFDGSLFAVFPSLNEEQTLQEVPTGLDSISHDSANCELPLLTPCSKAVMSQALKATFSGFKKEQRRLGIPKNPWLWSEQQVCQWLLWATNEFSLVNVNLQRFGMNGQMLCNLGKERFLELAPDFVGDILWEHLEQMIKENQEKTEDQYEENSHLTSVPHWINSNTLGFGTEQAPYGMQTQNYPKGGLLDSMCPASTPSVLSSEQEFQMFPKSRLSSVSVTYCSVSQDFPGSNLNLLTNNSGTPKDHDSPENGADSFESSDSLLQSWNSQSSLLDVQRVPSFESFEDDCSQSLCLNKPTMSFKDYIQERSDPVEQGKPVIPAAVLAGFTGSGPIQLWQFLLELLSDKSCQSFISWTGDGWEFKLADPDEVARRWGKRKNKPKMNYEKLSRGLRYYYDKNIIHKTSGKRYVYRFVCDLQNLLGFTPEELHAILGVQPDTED
In short, it runs like this:
as §1

Assay [17] concerns the target T11, SPDEF (Homo sapiens, UniProt O95238 1-335).
T11 sequence: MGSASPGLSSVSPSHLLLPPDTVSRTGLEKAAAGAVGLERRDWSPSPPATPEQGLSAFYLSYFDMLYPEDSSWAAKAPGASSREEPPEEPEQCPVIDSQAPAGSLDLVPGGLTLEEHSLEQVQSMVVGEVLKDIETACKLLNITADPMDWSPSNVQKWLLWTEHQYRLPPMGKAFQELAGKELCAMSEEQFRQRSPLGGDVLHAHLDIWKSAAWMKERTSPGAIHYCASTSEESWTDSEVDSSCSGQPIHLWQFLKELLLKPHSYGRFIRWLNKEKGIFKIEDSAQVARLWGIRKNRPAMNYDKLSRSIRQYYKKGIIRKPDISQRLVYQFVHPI
In short, it runs like this: as §1

Assay [18] deals with T12, ETV7 (Homo sapiens, UniProt Q9Y603 1-341).
T12 sequence: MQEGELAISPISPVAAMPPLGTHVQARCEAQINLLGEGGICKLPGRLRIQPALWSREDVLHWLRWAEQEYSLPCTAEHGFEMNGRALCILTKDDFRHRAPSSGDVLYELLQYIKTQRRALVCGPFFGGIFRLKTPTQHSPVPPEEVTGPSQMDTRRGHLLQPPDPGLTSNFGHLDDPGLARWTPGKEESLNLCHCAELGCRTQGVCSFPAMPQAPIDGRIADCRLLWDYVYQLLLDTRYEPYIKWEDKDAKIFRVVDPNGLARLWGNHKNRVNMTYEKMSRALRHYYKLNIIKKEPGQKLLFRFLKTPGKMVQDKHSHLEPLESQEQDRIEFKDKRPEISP
The essentials:
as §1

Assay [19] concerns the target T13, ETV3 (Homo sapiens, UniProt P41162-2 1-143).
T13 sequence: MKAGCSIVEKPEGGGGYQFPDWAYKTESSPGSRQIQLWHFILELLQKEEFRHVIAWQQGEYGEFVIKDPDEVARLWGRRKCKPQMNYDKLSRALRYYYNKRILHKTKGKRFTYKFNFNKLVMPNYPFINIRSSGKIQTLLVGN
The essentials: as §1

Assay [20] has as its target ETV6 (Homo sapiens, UniProt P41212 1-452). The essentials:
as §1

Sequence of ELF4 (Q99607 whole entry): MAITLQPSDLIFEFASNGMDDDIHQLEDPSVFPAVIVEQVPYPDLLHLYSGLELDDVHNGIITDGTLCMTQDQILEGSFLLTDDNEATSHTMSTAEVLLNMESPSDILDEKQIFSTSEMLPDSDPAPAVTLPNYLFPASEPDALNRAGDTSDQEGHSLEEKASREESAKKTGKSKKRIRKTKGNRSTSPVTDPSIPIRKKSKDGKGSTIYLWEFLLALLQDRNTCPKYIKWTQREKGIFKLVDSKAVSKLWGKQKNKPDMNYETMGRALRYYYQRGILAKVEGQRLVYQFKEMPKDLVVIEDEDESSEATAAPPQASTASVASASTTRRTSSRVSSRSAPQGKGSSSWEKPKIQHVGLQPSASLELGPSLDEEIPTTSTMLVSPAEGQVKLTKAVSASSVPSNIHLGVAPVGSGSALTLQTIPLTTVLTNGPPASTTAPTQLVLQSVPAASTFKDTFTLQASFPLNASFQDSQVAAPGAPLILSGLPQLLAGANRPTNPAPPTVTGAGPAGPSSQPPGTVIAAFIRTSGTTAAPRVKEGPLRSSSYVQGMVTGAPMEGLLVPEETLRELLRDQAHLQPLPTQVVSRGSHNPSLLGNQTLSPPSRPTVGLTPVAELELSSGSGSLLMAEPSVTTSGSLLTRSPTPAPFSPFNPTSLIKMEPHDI
Sequence of SPIB (Q01892 whole entry): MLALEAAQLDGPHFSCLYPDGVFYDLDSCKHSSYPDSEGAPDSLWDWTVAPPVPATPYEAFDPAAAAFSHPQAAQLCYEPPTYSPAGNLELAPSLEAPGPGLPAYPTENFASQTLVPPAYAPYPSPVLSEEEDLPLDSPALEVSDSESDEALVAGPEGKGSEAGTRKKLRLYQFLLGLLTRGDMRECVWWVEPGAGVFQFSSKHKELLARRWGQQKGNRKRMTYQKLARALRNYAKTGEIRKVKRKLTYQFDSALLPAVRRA
Sequence of ELF1 (P32519 whole entry): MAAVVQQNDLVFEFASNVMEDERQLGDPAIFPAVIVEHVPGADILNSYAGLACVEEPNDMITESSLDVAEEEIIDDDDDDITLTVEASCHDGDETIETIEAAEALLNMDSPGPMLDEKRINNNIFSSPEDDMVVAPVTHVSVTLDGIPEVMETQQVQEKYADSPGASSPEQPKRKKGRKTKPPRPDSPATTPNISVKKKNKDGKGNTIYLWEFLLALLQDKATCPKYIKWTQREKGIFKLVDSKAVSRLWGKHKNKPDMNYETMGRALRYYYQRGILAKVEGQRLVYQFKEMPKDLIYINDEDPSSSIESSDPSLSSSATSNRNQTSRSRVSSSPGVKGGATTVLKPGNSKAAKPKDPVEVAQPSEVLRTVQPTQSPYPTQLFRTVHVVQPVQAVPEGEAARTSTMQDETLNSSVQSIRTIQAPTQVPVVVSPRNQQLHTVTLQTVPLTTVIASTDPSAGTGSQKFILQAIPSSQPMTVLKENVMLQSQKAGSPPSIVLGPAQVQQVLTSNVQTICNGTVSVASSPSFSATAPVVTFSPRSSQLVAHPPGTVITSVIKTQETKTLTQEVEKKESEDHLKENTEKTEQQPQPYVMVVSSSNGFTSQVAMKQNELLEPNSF
Sequence of ETV1 (P50549 whole entry): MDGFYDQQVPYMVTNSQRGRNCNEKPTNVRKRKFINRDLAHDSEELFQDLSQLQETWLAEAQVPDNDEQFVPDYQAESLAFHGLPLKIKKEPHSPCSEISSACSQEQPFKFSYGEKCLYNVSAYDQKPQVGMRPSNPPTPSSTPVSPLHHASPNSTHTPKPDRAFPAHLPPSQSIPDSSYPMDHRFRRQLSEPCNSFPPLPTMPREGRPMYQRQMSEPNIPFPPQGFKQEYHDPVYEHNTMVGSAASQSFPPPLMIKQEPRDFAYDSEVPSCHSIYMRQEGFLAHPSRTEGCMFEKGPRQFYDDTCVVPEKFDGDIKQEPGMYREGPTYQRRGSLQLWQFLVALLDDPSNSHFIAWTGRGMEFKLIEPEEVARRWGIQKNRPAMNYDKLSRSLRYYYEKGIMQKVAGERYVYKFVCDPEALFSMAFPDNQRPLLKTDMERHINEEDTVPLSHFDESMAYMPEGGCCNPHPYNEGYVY
Sequence of ETV6 (P41212 whole entry): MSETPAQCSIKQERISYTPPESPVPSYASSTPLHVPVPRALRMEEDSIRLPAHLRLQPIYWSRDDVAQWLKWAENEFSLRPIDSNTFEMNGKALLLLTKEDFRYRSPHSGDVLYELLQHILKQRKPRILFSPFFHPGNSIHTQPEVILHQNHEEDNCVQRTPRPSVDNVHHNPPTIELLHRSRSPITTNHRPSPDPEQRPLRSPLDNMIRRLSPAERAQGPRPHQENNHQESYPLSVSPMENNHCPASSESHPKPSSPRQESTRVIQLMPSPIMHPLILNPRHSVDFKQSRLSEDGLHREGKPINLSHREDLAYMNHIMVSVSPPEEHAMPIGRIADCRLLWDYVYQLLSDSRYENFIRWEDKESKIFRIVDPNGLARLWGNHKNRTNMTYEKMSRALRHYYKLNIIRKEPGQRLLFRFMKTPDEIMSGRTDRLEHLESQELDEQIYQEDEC
Sequence of ETV5 (P41161 whole entry): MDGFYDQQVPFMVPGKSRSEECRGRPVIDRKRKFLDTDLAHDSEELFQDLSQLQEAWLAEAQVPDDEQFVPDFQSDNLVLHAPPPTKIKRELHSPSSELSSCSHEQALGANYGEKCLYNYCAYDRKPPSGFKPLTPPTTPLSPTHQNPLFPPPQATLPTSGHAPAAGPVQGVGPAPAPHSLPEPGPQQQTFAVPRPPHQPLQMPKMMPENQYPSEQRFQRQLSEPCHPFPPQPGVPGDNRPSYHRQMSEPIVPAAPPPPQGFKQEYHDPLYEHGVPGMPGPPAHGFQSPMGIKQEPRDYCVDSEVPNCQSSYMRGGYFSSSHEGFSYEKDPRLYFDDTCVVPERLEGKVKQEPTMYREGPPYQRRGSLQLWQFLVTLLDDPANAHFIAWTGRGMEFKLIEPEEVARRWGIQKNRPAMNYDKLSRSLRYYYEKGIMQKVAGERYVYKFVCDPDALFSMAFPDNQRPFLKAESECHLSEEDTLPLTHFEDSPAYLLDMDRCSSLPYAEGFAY

As to GGTAAA, the binding signal in assay [1] is 1.1 fold enrichment (6-mer frequency, TF over GST control); in [2], 1.07 fold enrichment (6-mer frequency, TF over GST control); in [3], 1.04 fold enrichment (6-mer frequency, TF over GST control); in assay [4], 1.08 fold enrichment (6-mer frequency, TF over GST control); in assay [5], 1.05 fold enrichment (6-mer frequency, TF over GST control); in [6] it was 1.04 fold enrichment (6-mer frequency, TF over GST control). Further, the binding signal was 1.08 fold enrichment (6-mer frequency, TF over GST control) in assay [7]; 1.02 fold enrichment (6-mer frequency, TF over GST control) in assay [8]; 1.06 fold enrichment (6-mer frequency, TF over GST control) in assay [9]; 1.04 fold enrichment (6-mer frequency, TF over GST control) in assay [10]; 1.11 fold enrichment (6-mer frequency, TF over GST control) in [11]; 1.03 fold enrichment (6-mer frequency, TF over GST control) in assay [12]. Further, the binding signal in assay [13] is 1.08 fold enrichment (6-mer frequency, TF over GST control); in assay [14], 1.01 fold enrichment (6-mer frequency, TF over GST control); in [15] it was 1 fold enrichment (6-mer frequency, TF over GST control); in assay [16], 1.1 fold enrichment (6-mer frequency, TF over GST control); in assay [17] it was 1.02 fold enrichment (6-mer frequency, TF over GST control); in assay [18], 1.12 fold enrichment (6-mer frequency, TF over GST control). Also, the binding signal in assay [19] is 1.06 fold enrichment (6-mer frequency, TF over GST control); in assay [20] it was 1.07 fold enrichment (6-mer frequency, TF over GST control).
